# Inconclusive results are not listed. Entries that show only a call come without a potency. Active and inactive are the calls of the source. Calls follow the shape of the dose curve; as a rule, active = well fitted curve in the direction sought with a large enough effect; inconclusive = small, poorly fitted or top-dose-only effect, or another doubt; inactive = no such curve, though single readings can be large; an effect the other way counts as inactive or inconclusive.
# Tested on: not listed separately
# Assay: Primary qHTS for inhibitors of nuclear receptor binding SET domain protein 2 (NSD2) in an isogenic RCH-ACV NSD2 p.E1099K mutant (9B) (AID 1645876); also: nearly all actives have a fitted effect of over 70% in size; also: potency is read from the fitted curve at half-maximal effect
# Details: RCH-ACV NSD2 E1099K (9B) viability, CellTiter-Glo, 72 h; series mostly up to 44.9 µM
row,Compound,Potency
1,O=C(O)/C(S)=C/c1ccc(I)cc1,inactive
2,O=c1ncccn1[C@@H]1O[C@H](CO)[C@@H](O)[C@H]1O,inactive
3,CCn1c(=O)c2c(nc(/C=C/c3ccc(OC)c(OC)c3)n2C)n(CC)c1=O,inactive
4,Fc1ccc(-c2csc3ncnc(NCc4ccc5c(c4)OCO5)c23)cc1,8.33 µM (active)
5,C=CC(=O)N1CC(N2CCN(C(=O)CNc3cc(C4(C)CC4)c(Cl)cc3O)CC2)C1,23.5 µM (active)
6,CCS(=O)(=O)N1CCC(C(C)n2c(C)c(C(=O)NCc3c(OC)cc(C)[nH]c3=O)c3ccccc32)CC1 (centres undefined),inactive

# Tested on: not listed separately
# Assay: Primary qHTS for inhibitors of nuclear receptor binding SET domain protein 2 (NSD2) in an RCH-ACV wild type WT cells (2C) (AID 1645877); also: nearly all actives have a fitted effect of over 70% in size; also: potency is read from the fitted curve at half-maximal effect
# Details: RCH-ACV (leukaemia line) NSD2 WT (2C) viability, CellTiter-Glo, 72 h; series mostly up to 44.9 µM
row,Compound,Potency
1,CC(=O)N[C@H]1CSSC[C@@H](C(N)=O)NC(=O)[C@H](C(C)C)NC(=O)[C@H](C)NC(=O)[C@H](Cc2cnc[nH]2)NC1=O,inactive
2,C=C1/C(=C/C=C2\CCCC3(C)[C@@H]([C@H](C)/C=C/C=C/C(O)(CC)CC)CC[C@@H]23)C[C@@H](O)C[C@@H]1O (some centres undefined),18.6 µM (active)
3,CN(CCOc1ccc(-c2ccc3c(c2)OCO3)cc1C(C)(C)C)CC(=O)O,20.9 µM (active)
4,C=CC(=O)N1C[C@H](Nc2ncnc3[nH]ccc23)CC[C@@H]1C,inactive
5,CC(C)(CO)n1cc(C(=O)c2cncc(NC(=O)Cc3ccc(Cl)cn3)c2)c2cnc(N)nc21,inactive
6,Cc1[nH]nc2ncc(C(=O)N3CCC[C@H]3c3ccc(Cl)cc3)cc12,0.296 µM (active)
7,Ac-PHSCN-NH2,23.5 µM (active)
8,CCOc1ccc(-n2c([C@@H](C)N(Cc3cccnc3)C(=O)Cc3ccc(F)c(C(F)(F)F)c3)nc3ncccc3c2=O)cc1,18.6 µM (active)
9,COc1cc(-c2cn(C)c(=O)c3cnccc23)c(OC)cc1CN(C)C,8.33 µM (active)
10,COC(=O)C1=C(C)NC(c2ncc(F)cc2F)=N[C@@H]1c1ccc(F)cc1Cl,18.6 µM (active)
11,CCCN(CCC)C(=O)C1=Cc2ccc(-c3ccc(C(=O)N4CCCC4)cc3)cc2N=C(N)C1,18.6 µM (active)
12,CC(=O)[C@]1(N)Cc2c(O)c3c(c(O)c2[C@@H](O[C@H]2C[C@H](O)[C@H](O)CO2)C1)C(=O)c1ccccc1C3=O,23.5 µM (active)
13,Cc1ccc(NC(=O)[C@H]2CCCN(C(=O)c3c(C)cccc3F)[C@H]2c2ccc(NC3CCCC3)cc2)cc1C(F)(F)F,inactive

# Tested on: not listed separately
# Assay: NCATS anti-infectives library activity on HEK293 viability as a counter-qHTS vs the C. elegans viability qHTS (AID 1745854)
# Details: HEK293 viability counter-screen; series mostly up to 41.8 µM
# Procedure, shortened: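 HEK293 cells, 1500 per well, exposed 24 hr at 37C in 5% CO2 to compounds in a 1:5 titration, up to 41.7 uM final. Viability read as CellTiter-Glo luminescence after 10 min at room temperature.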
row,Compound,Potency
1,CC(C)OC(=O)[C@H](C)N[P@](=O)(OC[C@H]1O[C@@H](n2ccc(=O)[nH]c2=O)[C@](C)(F)[C@@H]1O)Oc1ccccc1,inactive
2,Nc1cccc2c1CN([C@H]1CCC(=O)NC1=O)C2=O,inactive
3,O=C(Cc1ccccc1)Nc1nnc(CCSCCc2nnc(NC(=O)Cc3ccccc3)s2)s1,inactive

# Biological target: Glutathione peroxidase 1 (Homo sapiens) (UniProt P07203)
# Sequence (P07203 whole entry, looked up): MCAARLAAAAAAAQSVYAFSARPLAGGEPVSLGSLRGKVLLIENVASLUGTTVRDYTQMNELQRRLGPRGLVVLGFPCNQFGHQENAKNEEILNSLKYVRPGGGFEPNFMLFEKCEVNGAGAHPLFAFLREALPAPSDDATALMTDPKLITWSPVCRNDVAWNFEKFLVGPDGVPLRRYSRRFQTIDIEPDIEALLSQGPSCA
# Assay: Primary qHTS Assay for Inhibitors of Recombinant Selenoprotein Glutathione Peroxidase 1 (GPX1) (AID 1845191); also: nearly all actives have a fitted effect of over 65% in size; also: potency is read from the fitted curve at half-maximal effect
# Details: recombinant GPX1, GR-coupled NADPH fluorescence, 15 min; series mostly up to 48.8 µM
# Procedure, shortened: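 Recombinant GPX1 (10 nM final) was preincubated with compound for 30 min at room temperature, then reacted with 1 mM GSH, 0.5 mM CHP, 0.5 mM NADPH and 100 nM glutathione reductase; NADPH fluorescence (340/450 nm) was read at 0 and 15 min.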
row,Compound,Potency
1,CC(=O)N[C@H]1CSSC[C@@H](C(N)=O)NC(=O)[C@H](C(C)C)NC(=O)[C@H](C)NC(=O)[C@H](Cc2cnc[nH]2)NC1=O,inactive
2,O=C1S/C(=C\c2ccc(OCc3cccc(B(O)O)c3)cc2)C(=O)N1Cc1ccc(F)cc1,inactive
3,O=C(O)/C(S)=C/c1ccc(I)cc1,inactive
4,O=c1ncccn1[C@@H]1O[C@H](CO)[C@@H](O)[C@H]1O,inactive
5,CC(C)OC(=O)[C@H](C)N[P@](=O)(OC[C@H]1O[C@@H](n2ccc(=O)[nH]c2=O)[C@](C)(F)[C@@H]1O)Oc1ccccc1,inactive
6,Cc1nc(C)c(CN2CCN(C(c3ccc(F)cc3)c3ccc(F)cc3)CC2)nc1C,inactive
7,C=C1/C(=C/C=C2\CCCC3(C)[C@@H]([C@H](C)/C=C/C=C/C(O)(CC)CC)CC[C@@H]23)C[C@@H](O)C[C@@H]1O (some centres undefined),inactive
8,Nc1cccc2c1CN([C@H]1CCC(=O)NC1=O)C2=O,inactive
9,C[C@H]1CN(C2COC2)CCN1c1ccc(Nc2cc(-c3ccnc(N4CCn5c(cc6c5CC(C)(C)C6)C4=O)c3CO)cn(C)c2=O)nc1,inactive
10,C=CC(=O)N1C[C@H](Nc2ncnc3[nH]ccc23)CC[C@@H]1C,inactive
11,COc1cc(-c2cn(C)c(=O)c3cnccc23)cc(OC)c1CN(C)C,inactive
12,CC(C)(CO)n1cc(C(=O)c2cncc(NC(=O)Cc3ccc(Cl)cn3)c2)c2cnc(N)nc21,inactive
13,CCn1c(=O)c2c(nc(/C=C/c3ccc(OC)c(OC)c3)n2C)n(CC)c1=O,inactive
14,CCC(=O)OCC(=O)C1(OC(=O)CC)C(C)CC2C3CCC4=CC(=O)C=CC4(C)C3(F)C(O)CC21C (centres undefined),inactive
15,O=C(Cc1ccccc1)Nc1nnc(CCSCCc2nnc(NC(=O)Cc3ccccc3)s2)s1,inactive
16,Cc1[nH]nc2ncc(C(=O)N3CCC[C@H]3c3ccc(Cl)cc3)cc12,inactive
17,NS(=O)(=O)Oc1ccc2c3c(c(=O)oc2c1)CCCCC3,4.09 µM (active)
18,Fc1ccc(-c2csc3ncnc(NCc4ccc5c(c4)OCO5)c23)cc1,inactive
19,CC(=O)N1CCC(Nc2cc(C(=O)NC[C@H](O)CN3CCc4ccccc4C3)ncn2)CC1,inactive

row,Compound,Potency
1,Nc1cc(COc2c(Cl)cc(C[C@H](N)C(=O)O)cc2Cl)c2oc(-c3ccccc3)nc2c1,inactive
2,C=CC(=O)N1CC(N2CCN(C(=O)CNc3cc(C4(C)CC4)c(Cl)cc3O)CC2)C1,inactive
3,COc1ccc(S(=O)(=O)NCc2ccc(C(=O)NCCc3ccc(Cl)cn3)cc2)cc1,inactive
4,CCOCOC[C@H](C[C@H](C)C(=O)NO)NC(=O)c1ccc(Oc2ccccc2)cc1,inactive
5,CN(C(=O)CNC(=O)/C=C/c1cccc(Cl)c1)C1CCS(=O)(=O)CC1,inactive
6,OCCOc1ccc(/C(=C(/CCCl)c2ccccc2)c2ccccc2)cc1,inactive
7,CNS(=O)(=O)Nc1nccc(Cc2c(C)c3ccc(Oc4ncccn4)cc3oc2=O)c1F,inactive
8,CN(C)C(N)=NC(=N)N,inactive
9,C=CC(=O)Nc1cc(N2CCN(CC)CC2)ccc1Nc1cc(N(C)C(=O)Nc2c(Cl)c(OC)cc(OC)c2Cl)ncn1,inactive
10,CC(C)Oc1ccc(-c2nn([C@@H](C)c3oc4ccc(F)cc4c(=O)c3-c3cccc(F)c3)c3ncnc(N)c23)cc1F,inactive
11,Ac-PHSCN-NH2,inactive
12,CS(=O)(=O)c1ccc([C@@H](CC2CCCC2)C(=O)Nc2nccs2)cc1,inactive
13,CCS(=O)(=O)N1CCC(C(C)n2c(C)c(C(=O)NCc3c(OC)cc(C)[nH]c3=O)c3ccccc32)CC1 (centres undefined),inactive
14,CCOc1ccc(-n2c([C@@H](C)N(Cc3cccnc3)C(=O)Cc3ccc(F)c(C(F)(F)F)c3)nc3ncccc3c2=O)cc1,inactive
15,COC(=O)C1=C(C)NC(c2ncc(F)cc2F)=N[C@@H]1c1ccc(F)cc1Cl,inactive
16,CC(=O)[C@]1(N)Cc2c(O)c3c(c(O)c2[C@@H](O[C@H]2C[C@H](O)[C@H](O)CO2)C1)C(=O)c1ccccc1C3=O,inactive
17,Cc1ccc(NC(=O)[C@H]2CCCN(C(=O)c3c(C)cccc3F)[C@H]2c2ccc(NC3CCCC3)cc2)cc1C(F)(F)F,inactive
18,Nc1ncc(C(=O)NC2CN(C(=O)C3CC3)C2)c2ccc(-c3cccc(F)c3)nc12,inactive
